# Assay outcomes (PubChem BioAssay)
# This is a sample that favours compounds with a hit; in the whole collection about 19% have one here.
# KB-V1 cytotox – qHTS assay for MDR1-selective chemotherapeutics: Primary screen using the drug-selected MDR subline cells KB-V1. 400,000 compounds, 3.4% hits. Potency, µM (doses to about 46.1 µM), usual class: cytotoxic. KB-V1 MDR cells viability, CellTiter-Glo, 72 h; also: nearly all actives have a fitted effect of over 60% in size
#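 Compound-treated KB-V1 multidrug-resistant cells, 72 h, 37 degrees C; viability by CellTiter-Glo. Fitted qHTS curves give the values.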
# KB-3-1 tox – qHTS assay for MDR1-selective chemotherapeutics: Primary screen using the parental adenocarcinoma cell KB-3-1 | KB-3-1 viability, CellTiter-Glo ATP luminescence, 72 h | Potency, µM (top dose mostly 46.1 µM), hits mostly cytotoxic | 400,000 compounds, 1.4% hits | AID 1347075, 2019; also: nearly all actives have a fitted effect of over 60% in size
#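 Luminescent ATP read-out (CellTiter-Glo) measures survival of drug-naive KB-3-1 cells after 72 h compound exposure at 37 °C. Titration series was screened from lowest to highest concentration, with DMSO vehicle plates as background controls.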
# TDP1 cell CPT – qHTS for Inhibitors of human tyrosyl-DNA phosphodiesterase 1 (TDP1): qHTS in cells in presence of CPT; chicken DT40 Tdp1-/-;hTDP1 cells + 20 nM CPT, ATP luminescence, 48 h; Potency, µM (highest dose often 46.2 µM), for inactives: at the top dose activity change, negative = growth inhibition, actives largely listed as inhibitors; 420,000 compounds, 12% hits; AID 686979, 2013; also: nearly all actives have a fitted effect of over 55% in size
#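 Chicken DT40 Tdp1-/- cells complemented with human TDP1, 400 cells/well, exposed to compounds plus 20 nM camptothecin for at least 48 h at 37 C; viability read as ATP content by CellTiter-Glo luminescence.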
# TDP1 cell noCPT – qHTS for Inhibitors of human tyrosyl-DNA phosphodiesterase 1 (TDP1): qHTS in cells in absence of CPT; DT40 Tdp1-/- hTDP1 cells, no CPT, ATP luminescence, 48 h; Potency, µM (titrated, usually from 46.2 µM), for the others: at the top dose activity change, negative = growth inhibition, most hits filed as inhibitors; 420,000 compounds, 15% hits; AID 686978, 2013; also: nearly all actives have a fitted effect of over 55% in size
#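 Cells were dispensed at 400 per well, compounds added by pin tool, plates incubated ≥48 hr at 37 °C, then CellTiter-Glo added for 30 min at room temperature before luminescence reading. Line: DT40 Tdp1-/- complemented with hTDP1; camptothecin omitted.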
# HT1080-NT tox – qHTS for induction of synthetic lethality in tumor cells producing 2HG: qHTS for the HT-1080-NT fibrosarcoma cell line | Potency, µM (doses to about 46.1 µM), for inactives: at the top dose activity, negative = less viability, usual class: cytotoxic | 360,000 compounds, 1.6% hits | HT-1080-NT fibrosarcoma viability, CellTiter-Glo ATP luminescence, 48 h;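 also: NT is the 2HG producing partner of a matched IDH1 knockdown line; 0% = DMSO-treated cells and -100% = media-only wells without cells; nearly all actives have a fitted effect of over 55% in size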
#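 HT-1080-NT fibrosarcoma cells (2HG-overproducing), 750 cells/well in RPMI with 5% FBS, dosed after 2 h and incubated 48 h at 37C. CellTiter-Glo luminescence normalized to DMSO and no-cell wells; concentration-response curves fitted and classed.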
# HT1080 IDH1KD tx – qHTS for induction of synthetic lethality in tumor cells producing 2HG: qHTS for the HT-1080-IDH1KD cell line; Potency, µM (titrated, usually from 46.1 µM), without a hit: top-dose activity, negative = toxicity, usual class: cytotoxic; HT-1080 IDH1 knockdown viability, ATP luminescence, 48 h; 360,000 compounds, 2% hits;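 also: 0% = DMSO wells and -100% = cell-free medium wells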
#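 Viability of IDH1-knockdown HT-1080 fibrosarcoma cells was assessed by CellTiter-Glo after 48 h at 37 °C with titrated compound; concentration-effect curves were classified by fit quality and response size.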
# The depositor's hits bear a star; i = inactive; ? = inconclusive; . = no result given; [ ] = remark or other dose. Calls follow the shape of the dose curve; as a rule, active = well fitted curve in the direction sought with a large enough effect; inconclusive = small, poorly fitted or top-dose-only effect, or another doubt; inactive = no such curve, though single readings can be large; an effect the other way counts as inactive or inconclusive. Unless noted, % is scaled to controls: 0 for no effect and ±100 for the full control effect; potency is read from the fitted curve at half-maximal effect.
SMILES,KB-V1 cytotox,KB-3-1 tox,TDP1 cell CPT,TDP1 cell noCPT,HT1080-NT tox,HT1080 IDH1KD tx
Cc1ccc(C(=O)N(Cc2cc3ccc(F)cc3nc2N2CCC(O)CC2)CC2CCCO2)cc1 (centres undefined),.,.,2.1%[9.04 µM],-5.4%,.,.
COCCN(CCOC)Cc1cc(=O)oc2ccccc12,i,i,-3.7%,-0.2%,11.3%,11.4%
CN(C)c1ccc(/C=C2\CCCc3c2nc2ccccc2c3C(=O)O)cc1,i,i,8.7%,5.9%,-14.1%,-0.5%
Cc1ccc(-c2noc(C3CCN(C(=O)Nc4ccc(C#N)cc4)CC3)n2)o1,2.59µM*,?,23.1µM*,?,-16.1%,?
Cc1c2cnn(CC(=O)NCC(C)c3ccccc3)c(=O)c2c(C)n1Cc1cccc(Cl)c1 (centres undefined),i,i,-2.5%,?,.,.
Cc1cccc(C)c1Nc1c(-c2ccccc2F)nc2cccc(C)n12,i,i,10.3µM*,-78.0%,.,.
Cc1[nH]c2ccccc2c1C(=O)Cn1c(=O)oc2ccccc21,16.4µM*,i,-24.0%,-22.6%,-2.7%,?
CCN(Cc1ccccc1)c1ccc(/C=N/NC(=O)c2cccc(S(=O)(=O)N3CCOCC3)c2)cc1,?,?,?,13µM*,?,20.6µM*
O=C(CSc1cn(CCNC(=O)c2ccc3ccccc3c2)c2ccccc12)NCc1ccco1,?,?,16.4µM*,?,-27.0%,?
COc1ccc(OC(=O)/C=C/c2ccc([N+](=O)[O-])cc2)cc1,i,i,-16.9%,?,9.0%,8.3%
CN(C)c1cc(N2CCOCC2)nc(C#N)n1,.,.,?,?,4.5%,7.8%
Cn1c(=O)c(-c2ccccc2)nc2cnc(N3CCOCC3)nc21,.,.,-7.9%,-24.6%,.,.
O=C(NCCc1ccccc1)c1ccc(-c2ccccc2C(F)(F)F)o1,i,i,9.2µM*,?,?,?
CCOc1ccc(C(=O)Nc2ccc(OCc3cc(=O)n4cccc(C)c4n3)cc2)cc1,i,i,8.0%,14.5%,.,.
CCN1C(=O)[C@H]2[C@H]3CN=C(SCC(=O)c4ccccc4)N3[C@@](CC)(C(=O)OC)[C@H]2C1=O,i,i,?,-10.5%,-15.6%,-18.4%
Cc1cc(C(=O)Cn2nc(C(=O)O)c3ccccc3c2=O)c(C)n1CCc1ccc(Cl)cc1,?,i,20.6µM*,?,-0.5%,-12.7%
CCCCNC(=O)c1cn(C)c2ccc(S(=O)(=O)N3CCCC3)cc2c1=O,i,i,0.1%,2.1%,1.3%,12.5%
COc1ccccc1CNCCSc1nnnn1C,i,i,2.6%,-13.7%,.,.
COc1cc2oc(=O)ccc2cc1[C@@H](O)[C@@H]1OC(C)(C)OC1(C)C,i,i,-4.0%,-5.2%,20.2%,14.6%
CCc1ccc(C2=C(C)C(N3CCC(C(=O)Nc4ccc(F)cc4)CC3)=NS2(=O)=O)cc1,i,i,?,?,.,.
O=C1c2ccccc2C(=O)N1CC(O)Cn1nnc2ccccc21 (centres undefined),i,i,1.1%,-0.8%,-1.0%,4.2%
COc1ccc2ccccc2c1/C=N/NC(=S)Nc1cc(S(=O)(=O)N2CCOCC2)ccc1N1CCOCC1,i,?,-4.3%,-4.6%,-1.6%,-2.6%
COC1=C(C(=O)O)N2C(=O)[C@@H](NC(=O)[C@H](N)C3=CCC=CC3)[C@H]2SC1,.,.,-19.3%,-20.1%,.,.
Cn1c(Cn2nnc3ccccc32)nnc1SCC(=O)N1c2ccccc2Sc2ccccc21,16.4µM*,i,13µM*,16.4µM*,?,?
CN1CCN(C(=O)c2ccc3c(c2)N(Cc2ccccc2F)C(=O)c2ccccc2S3=O)CC1 (centres undefined),i,i,?,-38.5%,-3.6%,-5.2%
SMILES,KB-V1 cytotox,KB-3-1 tox,TDP1 cell CPT,TDP1 cell noCPT,HT1080-NT tox,HT1080 IDH1KD tx
CCOC(=O)C(C)Sc1nc2c(c(=O)[nH]c(=O)n2C)n1CCc1ccccc1 (centres undefined),i,i,-20.0%,-22.9%,-1.9%,-7.0%
CCc1cccc2c(C(=O)COC(=O)c3ccccc3)c[nH]c12,?,i,-23.7%,-26.1%,-0.1%,-0.8%
CCN(CC)c1ccc(NC2=C(Cl)C(=O)c3ccccc3C2=O)cc1,?,?,10.3µM*,13µM*,?,?
CCC(=O)c1ccc(OCC(=O)Nc2ccc(N3CCOCC3)cc2N2CCOCC2)cc1,i,i,-2.2%,-11.8%,12.2%,22.2%
Cc1c(C(=O)N2CCOCC2)cc(C(C)(C)C)n1-c1ccccc1,i,i,?,20.6µM*,17.3%,1.1%
COc1ccc(-c2nnnn2-c2ccccc2OC)cc1,13µM*,?,?,?,?,?
Cc1cccc2nc(-c3ccccn3)c(Nc3ccc(F)cc3)n12,?,i,11.6µM*,18.4µM*,.,.
CC1CCCCN1S(=O)(=O)c1ccc2[nH]c(=O)cc(C(=O)NCCCN3CCCCCC3)c2c1 (centres undefined),?,i,-0.4%,10.3%,11.2%,5.2%
CCOC(=O)C1C(=O)C=C(/C=C/c2ccc(N(C)C)cc2)CC1c1ccccc1 (centres undefined),i,i,11.6µM*,?,12.6%,1.7%
COc1cc(NC(=O)C(Cc2ccccc2)NS(=O)(=O)c2cccs2)cc(OC)c1 (centres undefined),?,?,23.1µM*,-27.9%,.,.
Cc1cn2c(=O)c(S(=O)(=O)Nc3ccc(N4CCOCC4)cc3)c(C)nc2s1,i,i,?,?,.,.
CC(C)CCN1C(=O)c2ccccc2C1c1nnnn1-c1ccc2c(c1)OCCO2 (centres undefined),?,i,23.1µM*,16.4µM*,8.3%,15.6%
Cc1ccc(S(=O)(=O)N2CCOCC2)cc1NC(=O)CN1CCN(c2ccc(O)cc2)CC1,i,i,?,25.9µM*,14.5%,5.3%
Cc1cc(C)cc(NC(=O)c2cc(C)n(Cc3cccs3)c2C)c1,i,i,29.1µM*,18.4µM*,?,?
